Measured values taken from the supplement of paper PMC9694430.

Tests used:
Assay in all cases: thermal shift delta Tm vs DMSO control; higher = stronger stabilization (binding)
Settings in all cases: 12.5 µM; protein concentration 2 µM
[1] = system: LOC_OS01G01410-cb001
Outline: (§1)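 Rice kinase domain constructs were expressed in E. coli, purified, and tested by differential scanning fluorimetry with compound added in DMSO. Each well of a 96-well plate held 19.5 μl of 2 μM kinase in 100 mM potassium phosphate pH 7.5, 150 mM NaCl, 10% glycerol and 5 × SYPRO Orange, and fluorescence was read from 25°C to 95°C at 0.05°C/s. The melting temperature shift is the mean of triplicates, taken against protein with DMSO alone after Boltzmann fitting.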

[2] = system: LOC_OS01G02750-cb003
Outline: as §1

[3] = system: LOC_OS01G10900-cb004
Outline: as §1

[4] = system: LOC_OS01G13800-cb001
Outline: as §1

[5] = system: LOC_OS01G14860-cb001
Outline: as §1

[6] = system: LOC_OS01G21960-cb002
Outline: as §1

[7] = system: LOC_OS01G39600-cb002
Outline: as §1

[8] = system: LOC_OS01G48390-cb002
Outline: as §1

[9] = system: LOC_OS01G51400-cb002
Outline: as §1

[10] = system: T1, LOC_OS01G52050-cb004
T1 sequence (whole entry): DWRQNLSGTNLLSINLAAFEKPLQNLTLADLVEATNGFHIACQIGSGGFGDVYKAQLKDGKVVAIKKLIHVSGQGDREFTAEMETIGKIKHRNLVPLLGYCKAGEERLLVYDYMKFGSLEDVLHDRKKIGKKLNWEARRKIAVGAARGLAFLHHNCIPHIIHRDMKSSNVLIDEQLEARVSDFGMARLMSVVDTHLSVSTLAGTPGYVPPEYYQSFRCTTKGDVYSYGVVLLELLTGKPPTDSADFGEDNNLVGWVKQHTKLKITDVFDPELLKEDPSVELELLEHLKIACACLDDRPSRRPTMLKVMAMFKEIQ
Outline: as §1

[11] = system: LOC_OS01G57100-cb003
Outline: as §1

[12] = system: LOC_OS01G60330-cb001
Outline: as §1

[13] = system: LOC_OS01G60700-cb002
Outline: as §1

[14] = system: LOC_OS01G63280-cb003
Outline: as §1

[15] = system: LOC_OS01G67340-cb003
Outline: as §1

[16] = system: LOC_OS01G70970-cb002
Outline: as §1

[17] = system: LOC_OS02G07810-cb001
Outline: as §1

[18] = system: LOC_OS02G08530-cb003
Outline: as §1

[19] = system: LOC_OS02G14120-cb001
Outline: as §1

[20] = system: LOC_OS02G17970-cb001
Outline: as §1

| Structure (SMILES) | thermal shift delta Tm [1] | thermal shift delta Tm [2] | thermal shift delta Tm [3] | thermal shift delta Tm [4] | thermal shift delta Tm [5] | thermal shift delta Tm [6] | thermal shift delta Tm [7] | thermal shift delta Tm [8] | thermal shift delta Tm [9] | thermal shift delta Tm [10] | thermal shift delta Tm [11] | thermal shift delta Tm [12] | thermal shift delta Tm [13] | thermal shift delta Tm [14] | thermal shift delta Tm [15] | thermal shift delta Tm [16] | thermal shift delta Tm [17] | thermal shift delta Tm [18] | thermal shift delta Tm [19] | thermal shift delta Tm [20] |
| --- | --- | --- | --- | --- | --- | --- | --- | --- | --- | --- | --- | --- | --- | --- | --- | --- | --- | --- | --- | --- |
| COc1cc2ncnc(Nc3cccc(Cl)c3)c2cc1OC [AG-1478 (Tyrphostin AG-1478)] | 1.49 °C | 1.82 °C | 0.65 °C | 0.5 °C | 0.56 °C | 0.99 °C | 1.07 °C | 2.73 °C | 0.17 °C | 1.69 °C | 1.76 °C | 1.26 °C | 1.02 °C | 0.95 °C | 0.94 °C | 0.55 °C | 1.34 °C | 1.69 °C | 6.87 °C | 1.37 °C |
| CCOc1cc(C(=O)N2CCC(N3CCN(C)CC3)CC2)ccc1Nc1ncc2c(n1)N(C1CCCC1)c1ccccc1C(=O)N2C | 0.26 °C | 0.37 °C | 0.01 °C | -0.42 °C | 0 °C | 0.3 °C | -0.95 °C | 0 °C | -0.1 °C | -0.46 °C | 1.18 °C | 1.19 °C | 0.58 °C | -0.25 °C | 0.42 °C | 0.05 °C | 0.06 °C | 0.54 °C | -0.51 °C | -0.43 °C |
| OC1CCC(Nc2ncc3nc(Nc4c(F)cc(F)cc4F)n([C@H]4CCOC4)c3n2)CC1 (stereo not given in full) [Tanzisertib(CC-930)] | 0.32 °C | 0.43 °C | 0.32 °C | 0.7 °C | 0.73 °C | 0.08 °C | 0.06 °C | 0.2 °C | 0.08 °C | 2.88 °C | 1.12 °C | 0.58 °C | 0.28 °C | 0.29 °C | 0.54 °C | 0.55 °C | -0.22 °C | 1.25 °C | 1.58 °C | 0.06 °C |
| Cn1ncc(Cl)c1-c1cc(C(=O)N[C@H](CN)Cc2ccc(F)c(F)c2)oc1Cl | -0.41 °C | 1.78 °C | -0.33 °C | 1.08 °C | 0.15 °C | 1.66 °C | -0.06 °C | 1 °C | 0.44 °C | 1.06 °C | 1.78 °C | 0.8 °C | 1.33 °C | 0.28 °C | 0.45 °C | 0.03 °C | 0.82 °C | 0.49 °C | 0.41 °C | 1.67 °C |
| Nc1nc(Nc2ccc(S(N)(=O)=O)cc2)nn1C(=O)c1c(F)cccc1F | 4.86 °C | 1.06 °C | 0.71 °C | 0.59 °C | 5.95 °C | 1.73 °C | 4.79 °C | 5.9 °C | 0.49 °C | 5.43 °C | 1.36 °C | 7.23 °C | 0.65 °C | 3.58 °C | 3.74 °C | 3.11 °C | 1.06 °C | 1.98 °C | 8.28 °C | 0.44 °C |
| CNC(=O)c1cc(COc2nnc(Nc3ccc(Cl)cc3)c3ccoc23)ccn1 [Telatinib] | 0.67 °C | 0.92 °C | 0.29 °C | 0.36 °C | 0.15 °C | 0.85 °C | -0.38 °C | 0.26 °C | 0.08 °C | 0.21 °C | 1.9 °C | 0.6 °C | 0.35 °C | 0.76 °C | 0.82 °C | 0.19 °C | 0.85 °C | 0.69 °C | -0.19 °C | 1.35 °C |
| CCn1c2ccccc2c2cc(Nc3ccnc(NCCCN4CCOCC4)n3)ccc21 | -0.05 °C | -0.06 °C | 0.59 °C | -0.29 °C | 0.53 °C | 0.58 °C | -0.04 °C | 0.62 °C | 0.13 °C | 0.07 °C | 0.92 °C | 1.04 °C | 0.87 °C | 0.29 °C | 0.51 °C | 0.28 °C | 0.54 °C | 1.04 °C | -0.17 °C | 0.22 °C |
| CC(C)(C)c1ccc(S(=O)(=O)/C=C/C#N)cc1 | -0.73 °C | -1.97 °C | -1.97 °C | 0.14 °C | -0.21 °C | 1.29 °C | -0.46 °C | 0.36 °C | 0.18 °C | -3.59 °C | 3.12 °C | -0.21 °C | 1.42 °C | -3.74 °C | 0.12 °C | -4.09 °C | 0.63 °C | 1.02 °C | -0.46 °C | 5.71 °C |
| COc1cc2ncnc(Oc3cccc(NC(=O)Nc4cc(C(C)(C)C(F)(F)F)on4)c3)c2cc1OC | 0.82 °C | 1.07 °C | 0.12 °C | 0.13 °C | 0.91 °C | 0.64 °C | 0.02 °C | 0.73 °C | 0.35 °C | 0.75 °C | 1.91 °C | 0.64 °C | 0.86 °C | 1.66 °C | 0.78 °C | 0.38 °C | 0.77 °C | 1.04 °C | 1.43 °C | 0.45 °C |
| COc1cc2ncnc(Nc3ccc(F)c(Cl)c3)c2cc1NC(=O)/C=C/CN1CCCCC1 | 1.07 °C | 1.4 °C | 1.7 °C | 0.04 °C | 0.18 °C | 1.27 °C | -0.71 °C | 0.7 °C | 0.66 °C | 0.74 °C | 2.23 °C | 2.36 °C | 1.39 °C | 0.37 °C | 1.76 °C | 0.52 °C | 1.55 °C | 1.7 °C | 0.41 °C | 1.92 °C |
| COc1ccc(COc2ccc(Cc3cnc(N)nc3N)cc2OC)cc1 | -0.12 °C | 1.12 °C | 2.07 °C | 0.44 °C | 0.12 °C | 0.25 °C | 0.89 °C | -0.01 °C | 0.2 °C | 0.04 °C | -0.05 °C | 0.76 °C | 1.06 °C | 0.32 °C | 0.31 °C | 0.08 °C | 0.34 °C | -0.15 °C | 1.94 °C | 1.56 °C |
| O=S(=O)(c1cccc2c(I)cccc12)N1CCCNCC1 | 0.23 °C | 0.79 °C | 0.56 °C | 0.43 °C | 0.67 °C | 0.53 °C | 0.27 °C | 1.35 °C | 0.24 °C | 2.58 °C | 0.91 °C | -0.01 °C | 0 °C | 0.2 °C | 0 °C | 0.35 °C | 0.33 °C | 0.35 °C | 0.9 °C | 0.24 °C |
| C[C@@H]1COCCN1c1cc(=O)n2c(n1)N(Cc1cncc(Cl)c1)[C@H](C(F)(F)F)CC2 | 0.21 °C | 1.55 °C | 0.48 °C | 1.15 °C | 0.32 °C | 0.45 °C | 0.34 °C | 0.95 °C | 0.31 °C | 0.49 °C | 1.19 °C | 1.13 °C | 1.05 °C | 0.61 °C | 0.35 °C | 0.33 °C | 0.77 °C | 0.7 °C | 0.82 °C | 1.7 °C |
